High-throughput results deposited in PubChem by several laboratories.
Compounds with a hit are over-represented: about 3.7% of the library has one in this group of screens.
PfHsp90 set2: inhibits growth of yeast expressing Plasmodium falciparum Hsp90. 0.32% of 310,000 active. inhibition, % at 9.4 µM. S. cerevisiae expressing PfHsp90, BacTiter-Glo ATP, 48 h; yeast lacking PDR1 and PDR3 efflux regulators;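 active = every replicate shows inhibition above about 80%, whatever the replicate mean, limit read from the data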
tim10-1 inh: tim10-1 yeast growth inhibition; S. cerevisiae tim10-1 ts strain growth, BacTiter-Glo, 24 h; 2.2% of 330,000 active; inhibition, % at 20 µM; AID 463190;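 active = inhibition of at least 40%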;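 note: mutant grown at 25 °C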
tim23-1 inh: growth inhibitors of tim23-1 mutant yeast; S. cerevisiae tim23-1 growth, BacTiter-Glo luminescence, 24 h; inhibition, % at 20 µM; 1.3% of 330,000 active;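 active = growth inhibition of the mutant yeast at or above 50%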;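 note: temperature-sensitive mutant grown at 25 °C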
TIM10 inh: TIM10 yeast growth inhibition; inhibition, % at 10 µM; S. cerevisiae TIM10 strain growth, BacTiter-Glo luminescence, 24 h; 1.4% of 330,000 active; AID 463195;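 active = inhibition of 40% or more at the single tested concentration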;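 note: wild-type TIM10 isogenic control strain grown at permissive 25 °C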
V-ATPase pHluor: yeast V-ATPase proton transport regulation by pHLuorin | 0.37% of 350,000 active | AID 504577 | S. cerevisiae, pHLuorin cytosolic pH fluorescence | response, % at 10 µM; in the data active = response mostly above about 7.3%, no sharp cut-off; inactive = mostly below about 5.4%; note: actives read high
tim10-1 conf: tim10-1 yeast growth inhibition, confirmed. AID 463213. inhibition, % at 20 µM. 56% of 7,400 active. shares compounds with tim10-1 inh. S. cerevisiae tim10-1 ts strain growth, BacTiter-Glo, 24 h;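 active = inhibition of yeast growth at or above a set limit in either of two repeat tests at 20 µM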;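 note: tim10-1 mutant grown at permissive 25 °C to find synthetic lethal compounds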
Each line names hits and unclear results; the compound was inactive in the other large screens (follow-up assays come after a bar, where shown).

C=CCn1nc([N+](=O)[O-])nc1Sc1cccc2cccnc12	tim10-1 inh 52 | tim10-1 conf 37
Cc1ccc2c(c1)COc1c3ccc(C(=O)N[C@@H](C)CO)cc3nn1-2	none
CCCCCCOc1ccc(N2C(=O)CC(N3CCN(CCN=CC4=C(O)CC(C)(C)CC4=O)CC3)C2=O)cc1 (stereo unspecified)	none
Cc1ccccc1NC(=O)CC1SC(=O)N(c2ccccc2)C1=O (stereo unspecified)	tim10-1 inh 45 | tim10-1 conf 38
COc1ccc(C(=O)ON=C2C=C(C)C(=O)C(C)=C2)cc1	tim10-1 inh 48.1 | tim10-1 conf inactive
O=C(c1ccc(CNS(=O)(=O)c2ccc(Br)cc2)cc1)N1CCCCCC1	none
O=C(C1CCN(C2CC(=O)N(c3cccc(Cl)c3)C2=O)CC1)N1CCCC1 (stereo unspecified)	PfHsp90 set2 106, tim10-1 inh 55 | tim10-1 conf 47
Cc1cccc(NC(=O)c2nc[nH]c2C(=O)N[C@H](C)CO)c1	none (no result: PfHsp90 set2, tim10-1 inh, tim23-1 inh, TIM10 inh)
N/C(=N\OC(=O)C12CC3CC(CC(C3)C1)C2)c1cccnc1	none
CCc1nn(-c2ccccc2)c(=S)c2ccccc12	tim10-1 inh 46 | tim10-1 conf 52
COc1ccc(NC(=O)c2ccc(COCC(F)(F)F)cc2)cc1OC	none
CN1C(=O)/C(=C/c2cccc(Cl)c2)Sc2ccc(C(=O)N3CCCC3)cc21	tim10-1 inh 52 (no result: PfHsp90 set2, V-ATPase pHluor) | tim10-1 conf inactive
O=C(Nc1ccc2nsnc2c1)N1CCCCC1	none
Cc1cc(C)c(S(=O)(=O)N2CCCCC2CCNC(=O)C(=O)NCCN2CCOCC2)c(C)c1 (stereo unspecified)	none
CNC(=S)NNC(=O)c1sccc1OCc1ccc(Cl)cc1Cl	none (no result: PfHsp90 set2)
COCCn1c(N)c(C(=O)OCc2ccccc2)c2nc3ccccc3nc21	tim10-1 inh 43 (no result: PfHsp90 set2) | tim10-1 conf inactive
C=CCc1c(C)nc(SC)nc1Nc1ccc(C(=O)O)cc1	none
Cn1c(CNC(=O)CNC(=O)c2ccc(F)cc2)cc(=O)n(C)c1=O	none
Cc1noc(C)c1CSCC(=O)Nc1nc(-c2ccc(F)c(F)c2)cs1	tim10-1 inh 40 | tim10-1 conf inactive
O=S(=O)(c1ccc(Cl)cc1)N1CCC2(CC1)OCCN2S(=O)(=O)c1cccs1	tim10-1 inh 48 | tim10-1 conf 29
Cc1cc(-c2[nH]nc3c2C(c2cccc(O)c2)C(C#N)=C(N)O3)c(C)s1 (stereo unspecified)	none
CCCCC(=O)NC(=S)Nc1ccc(NC(=O)C(C)C)c(OC)c1	tim10-1 inh 42.5 | tim10-1 conf inactive
COc1cc(NC(=S)Nc2cccc(Cl)c2Cl)c(OC)cc1Cl	tim10-1 inh 42 | tim10-1 conf inactive
CSc1ncnc2c1ncn2CCCNCc1ccccc1	none (no result: PfHsp90 set2, tim10-1 inh, tim23-1 inh, TIM10 inh)
CCOC(=O)N1CCN(C(=O)c2ccc(OC)cc2)CC1	none
CC(C)NS(=O)(=O)c1ccc(Oc2ncc(C(F)(F)F)cc2Cl)cc1	tim10-1 inh 49 | tim10-1 conf inactive
COC(=O)c1ccccc1NC(=O)CSc1nc(O)cc(=O)n1C1CCCC1	tim10-1 inh 45.7 | tim10-1 conf inactive
Clc1ccc(-c2nn3c(C4COc5ccccc5O4)nnc3s2)cc1 (stereo unspecified)	tim10-1 inh 56 (no result: PfHsp90 set2) | tim10-1 conf 38
CC(=O)N(Cc1cc2ccccc2[nH]c1=O)c1ccc(C)cc1	none
COC(=O)CC1=NN(c2ccccc2)C(=O)/C1=C\c1ccc(OC)cc1	none
O=C(CCN1C(=O)S/C(=C\c2ccccc2)C1=O)N1CCOCC1	tim10-1 inh 52 | tim10-1 conf inactive
Cc1cccc(NS(=O)(=O)c2ccc(OCC(=O)N3CCCC3)cc2)c1	none
CCOc1ccc2nc(NCCCNS(=O)(=O)c3ccccc3)c(C#N)cc2c1	tim10-1 inh 42 | tim10-1 conf inactive
O=C(CCN1C(=O)S/C(=C\c2ccccc2)C1=O)N1CCCCC1	tim10-1 inh 44 | tim10-1 conf 39
